Shown is part of a subset that was picked to be rich in hits.
Pf Dd2 growth: blocks in vitro growth of P. falciparum Dd2; Potency, µM (titrated, usually from 28.9 µM), inactives show at the top dose activity, negative = inhibition, most hits filed as inhibitors; hit rate 4.3% among 120,000; P. falciparum Dd2 growth, SYBR Green, 72 h; active = well fitted inhibition curve with a large enough effect;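 note: plate controls were DMSO vehicle for no effect and reference drug for full effect; nearly all actives have a fitted effect of over 65% in size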
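Infected erythrocytes (Dd2, 0.3% parasitemia, 2.5% hematocrit final) are added to compound in RPMI-1640/Albumax II medium, grown 72 h at 37C in low oxygen, then lysed with saponin/Triton-X containing SYBR Green and read by fluorescence.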
Active calls of the source: *; i = inactive; ! = not confirmed by another sample; [ ] = another dose, or the depositor's remark. Potency is the fitted concentration of half-maximal effect.

SMILES	Pf Dd2 growth
CC(C)c1csc(CN2CC[C@@H](c3ccc4c(c3)OCO4)[C@H](O)C2)n1	-13.9%
O=C(c1ccccc1)N1CCC2(CC1)C(=NC1CCCC1)NC(=O)N2c1cc(F)cc(F)c1	3.3%
COCC(=O)N(C)C(C)c1cccs1 (stereo not given)	2.3%[44.1 µM]
O=C(c1ccccn1)N1CCC2(CC1)NC(=O)N(Cc1ccccc1Cl)C2=O	13.7%
CC1CCN([C@@H]2[C@H](O)[C@H](CO)O[C@@H]2CNC(=O)c2cccc(F)c2)CC1	-22.6%[44.1 µM]
Cc1noc([C@@H](C)NC(=O)C2CCCC2)c1C(=O)O	-7.6%[44.1 µM]
O=S(=O)(c1ccccc1)c1nnn2c1nc(NCc1ccncc1)c1ccccc12	-4.7%
O=[S+]([O-])(NCC1CN(Cc2ccncc2Cl)CC12CN(c1ccccc1)C2)c1ccccc1 (stereo not given)	-20.3%
O=C(c1ccc(F)cc1F)N1CCC(n2cnnc2C2CC2)CC1	11.5%
COc1ccc(-c2cn3c(n2)sc2cc(C(=O)Nc4cccc(SC)c4)ccc23)cc1	i
CC(=O)N1CCc2c(sc3c2c(=O)n(-c2ccccc2)c(=O)n3CC(=O)Nc2ccccc2)C1	11.7%
Cn1nccc1CN1CCn2c(nnc2-c2ccc(Cl)cc2)C1	-12.4%
COc1ccc(C(=O)NCC(=O)N2CCN(c3ccccn3)CC2)c(C)c1	i
CS(=O)(=O)N1CCCN(C(=O)CCc2ccccc2)c2ccccc21	5.5%
Cc1cccc(N(C)c2ccc3cc(S(=O)(=O)N4CCCC4)ccc3n2)c1	2.1%
CCN1c2cc(C(=O)NC3CCCCC3)ccc2C(=O)N2CCCCC21 (stereo not given)	i
Cc1nc2c(c(-c3ccc(O)cc3)n1)CN(Cc1ccccc1)CCC2	4.47µM*
COC(=O)c1c(NC(=O)c2cc(OC)c(OC)c(OC)c2Br)sc2c1CCC(C)C2 (stereo not given)	61.9%
CCc1nc2c(c(-c3ccc(Cl)cc3)n1)CCN(C(=O)c1ccc(OC)cc1)CC2	i
Cc1nccn1CCCC(=O)N1CCC2(CC1)CNC(C(=O)O)C2 (stereo not given)	1.9%
Cc1ccc(/C=C/C(=O)Nc2ccc3nc(N4CCC(C)CC4)cc(C)c3c2)cc1	-5.4%
c1ccc2c(-c3nc4ccncc4[nH]3)c[nH]c2c1	12.6µM*!
CC1CCCCN1CCCNC(=O)Cn1ncc2c3ccccc3n(Cc3ccccc3F)c2c1=O (stereo not given)	5.01µM*
COc1ccc2c(c1)c(=O)c(C(=O)c1ccc(Cl)cc1)cn2CC(=O)Nc1ccc2c(c1)OCO2	6.3%
COCC1CN(C(C)=O)CC12CCN(Cc1c(C)n[nH]c1C)CC2 (stereo not given)	6.7%
SMILES	Pf Dd2 growth
Cc1ccc2oc(-c3ccc(NC(=O)c4cccc(F)c4)c(C)c3)nc2c1	36.5%
CNC(=O)[C@@H](c1ccccc1OC)N1CCC[C@H]1C(=O)NCC1CC1	-3.6%[44.1 µM]
CCc1ccccc1NC(=O)c1sc(-n2nc(C)c(Cc3ccc4c(c3)OCO4)c2C)nc1C	3.98µM*
CCN(CC)CCCNC(=O)c1ccc2c(c1)sc1nc(-c3ccc(C)cc3)cn12	1.26µM*
CC(C)c1ccc(C(=O)N2CC[C@H](N(C)C)[C@H](CCC(=O)O)C2)c(=O)[nH]1	-17.3%
CCCS(=O)(=O)N1C[C@@H](Oc2cccnc2)C[C@@H]1C(=O)NC	4.2%
COCc1nnc2n1CCC(NC(=O)COc1ccc(F)cc1)CC2 (stereo not given)	i
Cc1cc(F)cc(CN2CCOc3cc([S+](=O)([O-])N(C)C)ccc3C2)c1	i
Cc1cc(CN2CCc3nc(C(C)C)nc(-c4ccc(Cl)cc4)c3CC2)no1	8.91µM*
COCCCNc1ccc2nnc(-c3ccc(C)cn3)n2n1	i
N[C@@H]1CC[C@H](C(=O)N2CCN(Cc3cccc(C(F)(F)F)c3)CC2)C1	-4.0%
COCC(=O)N[C@H]1CC[C@]2(C)CC[C@@H]([C@H](C)C(=O)N3CCOCC3)[C@H](O)[C@H]2[C@@H]1C	5.1%[44.1 µM]
O=c1[nH]c(N2CCc3ccccc3C2)nc2c1CCN(Cc1ccccc1)CC2	7.0%[5.79 µM]
CCC(C)NC(=O)C1COC2(CCN(C(=O)Cc3ccccc3)CC2)N1C(=O)c1cccc(C)c1 (stereo not given)	i
CC(C)c1noc([C@@H]2C[C@H]3C(=O)NCCCCCCN(C(=O)c4ccc(C#N)cc4)[C@H]3C2)n1	i
O=C(CN1C(=O)COc2ccc(C(=O)COc3ccc(Cl)cc3F)cc21)NC1CCCCC1	5.4%
COc1ccc(-c2cc(N3CCN(C(=O)c4cccc(C)c4)CC3)n[nH]2)cc1	i
Cc1ccccc1Cn1c(SCc2ccc(C(=O)NC(C)c3ccccc3)cc2)nc2ccncc21 (stereo not given)	6.31µM*
CC1CCCCN1CCCNC(=O)Cn1ncc2c3ccccc3n(C)c2c1=O (stereo not given)	i
Cc1cc2cc(-c3c(C)noc3C)nc(N3CCN(c4ccccn4)CC3)c2o1	-23.1%[44.1 µM]
OCC1CN(C2CCC2)CC12CCN(Cc1ccc[nH]1)CC2 (stereo not given)	-9.8%
COCCN1C(=O)[C@@H]2C[C@@H](CN2C(=O)c2ccc(Cl)cc2)Oc2ccccc21	-6.0%[44.1 µM]
CCOc1ccccc1NC(=O)c1c(NC(=O)c2cccc(C)c2)sc2c1CCCC2	8.91µM*
Cc1cc(Cl)ccc1NC1CN(C(=O)OC(C)(C)C)C1	-9.1%[44.1 µM]
CCOc1ccccc1CNCc1c(C(=O)O)n(Cc2ccccc2)c2cc(OC)ccc12	-17.3%

Assay outcomes as filed in PubChem.
